Data: the supplement of paper PMC4466140

B1: unnamed (peptide)
chain: FLIKFTPKFPQSIDH

Molecular target: SpBzz1-D2
Assay: SPOT peptide array binding signal intensity (averaged, normalized) (arbitrary units (background-subtracted, floor 0; scale differs between SH3 domains)); higher = stronger binding of the SH3 domain to the peptide
How it was run: (§1)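 Spot intensities were captured after detection with anti-GST antibody, an HRP-linked anti-mouse secondary and luminol, and quantified with Genespotter. The probes were GST-fused SH3 domains from four yeast species, produced in E. coli BL21(DE3), purified on glutathione Sepharose and incubated at 10 μg/ml overnight at 4°C on cellulose-bound synthetic 15-mer peptides with cysteines replaced by serines. Binding signal is the normalized, background-subtracted spot intensity averaged over replicates, and its arbitrary units differ between domains.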

| Binder | SPOT peptide array binding signal intensity |
| --- | --- |
| B1 | 17.8 |

Molecular target: SpCyk3
Assay: as above
How it was run: as §1

| Binder | SPOT peptide array binding signal intensity |
| --- | --- |
| B1 | 48.5 |

Molecular target: SpHof1
Assay: as above
How it was run: as §1

| Binder | SPOT peptide array binding signal intensity |
| --- | --- |
| B1 | 662 |

Molecular target: SpHof1-2
Assay: as above
How it was run: as §1

| Binder | SPOT peptide array binding signal intensity |
| --- | --- |
| B1 | 126 |

Molecular target: SpHof1-3
Assay: as above
How it was run: as §1

| Binder | SPOT peptide array binding signal intensity |
| --- | --- |
| B1 | 1580 |

Molecular target: SpHse1
Assay: as above
How it was run: as §1

| Binder | SPOT peptide array binding signal intensity |
| --- | --- |
| B1 | 1950 |

Molecular target: SpLsb1
Assay: as above
How it was run: as §1

| Binder | SPOT peptide array binding signal intensity |
| --- | --- |
| B1 | 11.5 |

Molecular target: SpLsb4
Assay: as above
How it was run: as §1

| Binder | SPOT peptide array binding signal intensity |
| --- | --- |
| B1 | 610 |

Molecular target: SpMyo1
Assay: as above
How it was run: as §1

| Binder | SPOT peptide array binding signal intensity |
| --- | --- |
| B1 | 75 |

Molecular target: SpNbp2
Assay: as above
How it was run: as §1

| Binder | SPOT peptide array binding signal intensity |
| --- | --- |
| B1 | 1010 |

Molecular target: SpPex13
Assay: as above
How it was run: as §1

| Binder | SPOT peptide array binding signal intensity |
| --- | --- |
| B1 | 309 |

Molecular target: SpRvs167
Assay: as above
How it was run: as §1

| Binder | SPOT peptide array binding signal intensity |
| --- | --- |
| B1 | 49.8 |

Molecular target: SpSla1-D1-D2
Assay: as above
How it was run: as §1

| Binder | SPOT peptide array binding signal intensity |
| --- | --- |
| B1 | 4 |

Molecular target: SpSla1-D3
Assay: as above
How it was run: as §1

| Binder | SPOT peptide array binding signal intensity |
| --- | --- |
| B1 | 172 |
